Test results taken from PubChem BioAssay AID1159580 (chemical genetic matrix, 2015).
Screen size: about 5,500 compounds; about 2,000 (36%) were called active. Roughly 18% stayed inconclusive and do not appear here. Cut-off read from the data, not from the text of the source: active = normalized growth mostly below about 0.91 (no sharp cut-off); inconclusive = no clear call, values can overlap the other calls; inactive = mostly above about 0.92. The list shows a part of the results.

Assay: chemical genetic growth profiling, strain panel (AID 1159580);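 note: tested at 20 µM; growth read once vehicle control cultures reached saturation at 30 °C; 1 = growth at the plate median or of vehicle wells; lower values mean less growth of the strain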
Conditions: S. cerevisiae deletion strains, growth OD
[1] = locus YAR019C, strain CDC15, hits give low values
[2] = locus YBL105C, strain PKC1, hits give low values
[3] = locus YBR135W, strain CKS1, hits give low values
[4] = locus YBR136W, strain MEC1, hits give low values
[5] = locus YBR160W, strain CDC28, hits give low values
[6] = locus YDL017W, strain CDC7, hits give low values
[7] = locus YDL028C, strain MPS1, hits give low values
[8] = locus YDL101C, strain DUN1, hits give low values
[9] = locus YDL108W, strain KIN28, hits give low values
[10] = locus YDL132W, strain cdc53, hits give low values
[11] = locus YDL214C, strain PRR2, hits give low values
[12] = locus YDR052C, strain DBF4, hits give low values
[13] = locus YDR054C, strain cdc34, hits give low values
[14] = locus YDR226W, strain ADK1, hits give low values
[15] = locus YDR477W, strain SNF1, hits give low values
[16] = locus YER123W, strain YCK3, hits give low values
[17] = locus YER133W, strain GLC7, hits give low values
[18] = locus YFL009W, strain cdc4, hits give low values
[19] = locus YFL029C, strain CAK1, hits give low values
[20] = locus YFR003C, strain YPI1, hits give low values
[21] = locus YFR019W, strain FAB1, hits give low values
[22] = locus YFR028C, strain CDC14, hits give low values
[23] = locus YGR040W, strain KSS1, hits give low values
[24] = locus YGR052W, strain FMP48, hits give low values
[25] = locus YGR092W, strain DBF2, hits give low values
[26] = locus YHR030C, strain SLT2, hits give low values
[27] = locus YHR079C, strain IRE1, hits give low values
[28] = locus YHR082C, strain KSP1, hits give low values
[29] = locus YHR205W, strain SCH9, hits give low values
[30] = locus YIL147C, strain SLN1, hits give low values
[31] = locus YJL095W, strain BCK1, hits give low values
[32] = locus YJL128C, strain PBS2, hits give low values
[33] = locus YJL157C, strain FAR1, hits give low values
[34] = locus YJR016C, strain ILV3, hits give low values
[35] = locus YJR066W, strain TOR1 (second series), hits give low values
[36] = locus YJR066W, strain TOR1, hits give low values
[37] = locus YKL048C, strain ELM1, hits give low values
[38] = locus YKL067W, strain YNK1, hits give low values
[39] = locus YKL101W, strain HSL1, hits give low values
[40] = locus YKL193C, strain SDS22, hits give low values
[41] = locus YKL203C, strain TOR2, hits give low values
[42] = locus YLR113W, strain HOG1, hits give low values
[43] = locus YLR133W, strain CKI1, hits give low values
[44] = locus YLR403W, strain SFP1, hits give low values
[45] = locus YML070W, strain DAK1, hits give low values
[46] = locus YMR001C, strain CDC5, hits give low values
[47] = locus YMR205C, strain PFK2 (second series), hits give low values
[48] = locus YMR277W, strain FCP1, hits give low values
[49] = locus YNL006W, strain LST8, hits give low values
[50] = locus YNL020C, strain ARK1, hits give low values
[51] = locus YNL161W, strain CBK1, hits give low values
[52] = locus YNL183C, strain NPR1, hits give low values
[53] = locus YNL207W, strain RIO2, hits give low values
[54] = locus YNL222W, strain SSU72, hits give low values
[55] = locus YNL307C, strain MCK1 (second series), hits give low values
[56] = locus YOL078W, strain AVO1, hits give low values
[57] = locus YOL136C, strain PFK27, hits give low values
[58] = locus YOR061W, strain CKA2, hits give low values
[59] = locus YOR119C, strain RIO1, hits give low values
[60] = locus YOR231W, strain MKK1, hits give low values
[61] = locus YOR329C, strain SCD5, hits give low values
[62] = locus YPL031C, strain PHO85, hits give low values
[63] = locus YPL153C, strain RAD53, hits give low values
[64] = locus YPL204W, strain HRR25, hits give low values
[65] = locus YPL209C, strain IPL1, hits give low values
[66] = locus YPL256C, strain CLN2, hits give low values
[67] = locus YPR025C, strain CCL1, hits give low values
[68] = locus YPR106W, strain ISR1, hits give low values
[69] = locus YPR111W, strain DBF20, hits give low values
[70] = strain NNK1, hits give low values
[71] = strain TSCII, hits give low values

Measured: normalized growth

CC1(C)C=Cc2cc(/C(N)=N\OC(=O)Nc3cccc(C(F)(F)F)c3)ccc2O1
active: [26] 0.426 | [42] 0.832 | [66] 0.831
inactive: [1] 0.981 | [2] 0.982 | [3] 0.969 | [4] 0.972 | [5] 0.977 | [6] 0.987 | [7] 0.977 | [8] 0.988 | [9] 0.977 | [10] 0.977 | [11] 0.947 | [12] 0.989 | [13] 0.97 | [14] 0.976 | [15] 0.967 | [16] 0.866 | [17] 0.947 | [18] 0.976 | [19] 0.982 | [20] 0.984 | [21] 0.883 | [22] 0.978 | [23] 0.968 | [24] 0.99 | [25] 0.854 | [27] 0.825 | [28] 0.917 | [29] 0.912 | [30] 0.98 | [31] 0.726 | [32] 0.967 | [33] 0.96 | [34] 0.975 | [35] 0.832 | [36] 0.827 | [37] 0.934 | [38] 0.933 | [39] 0.934 | [40] 0.979 | [41] 0.991 | [43] 0.937 | [44] 0.949 | [45] 0.887 | [46] 0.98 | [47] 0.93 | [48] 0.987 | [49] 0.985 | [50] 0.924 | [51] 0.984 | [52] 0.801 | [53] 0.984 | [54] 0.981 | [55] 0.931 | [56] 0.976 | [57] 0.903 | [58] 0.945 | [59] 1.04 | [60] 0.823 | [61] 0.988 | [62] 0.935 | [63] 0.871 | [64] 0.903 | [65] 0.98 | [67] 0.978 | [68] 0.981 | [69] 0.963 | [70] 0.993 | [71] 0.979

N/C(=N/OC(=O)Nc1cccc(C(F)(F)F)c1)c1ccc(OC(F)(F)F)cc1
active: [16] 0.524 | [21] 0.745 | [24] 0.551 | [26] 0.21 | [27] 0.306 | [28] 0.496 | [31] 0.287 | [42] 0.361 | [52] 0.53 | [60] 0.269 | [63] 0.485 | [66] 0.456
inactive: [1] 0.983 | [2] 1 | [3] 0.979 | [4] 0.985 | [5] 0.969 | [6] 0.995 | [7] 0.972 | [8] 0.989 | [9] 0.975 | [10] 0.979 | [11] 0.895 | [12] 0.998 | [13] 0.971 | [14] 0.971 | [15] 0.822 | [17] 0.893 | [18] 0.953 | [19] 0.981 | [20] 0.994 | [22] 0.976 | [23] 0.837 | [25] 0.616 | [29] 0.882 | [30] 0.988 | [32] 0.93 | [33] 0.905 | [34] 0.988 | [35] 0.731 | [36] 0.555 | [37] 0.874 | [38] 0.883 | [39] 0.743 | [40] 0.985 | [41] 0.895 | [43] 0.887 | [44] 0.914 | [45] 0.716 | [46] 0.983 | [47] 0.906 | [48] 0.97 | [49] 0.977 | [50] 0.794 | [51] 0.996 | [53] 0.995 | [54] 0.973 | [55] 0.814 | [56] 0.983 | [57] 0.821 | [58] 0.883 | [59] 0.869 | [61] 0.993 | [62] 0.749 | [64] 0.684 | [65] 0.992 | [67] 0.99 | [68] 0.976 | [69] 0.946 | [70] 0.98 | [71] 0.986
